# From PubChem BioAssay (NCI)
# “And” between values parts separate entries of the source, which are not always exact repeats. Equal entries are not always repeated. The panel holds about 83,000 compounds, 20% with a hit somewhere; the sample as a whole holds those more often.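 Testing used 96-well plates and a 48-hour single-concentration exposure. Example: -40 means 40% of the starting cells died.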 A number with no mark means an inactive call. The source made the active and inactive calls. How the source made its calls: active means growth percent below 10; inactive means the rest.
# Assays:
# Assay in all cases: NCI-60 one-dose screen, 48 h (100 = growth as untreated, 0 = no growth, -100 = all killed)
# [1] = tested on: NCI-H23 lung
# [2] = tested on: NCI-H226 lung
# [3] = tested on: NCI-H322M lung; conditions: 10 µM unless noted
# [4] = tested on: HOP-62 NSCLC
# [5] = tested on: NCI-H460 lung
# [6] = tested on: HOP-92 NSCLC
# [7] = tested on: NCI-H522 lung
# [8] = tested on: 786-0 renal
# [9] = tested on: COLO 205 colon
# [10] = tested on: DU-145 prostate
# [11] = tested on: K-562 leukemia
# [12] = tested on: MALME-3M melanoma
# [13] = tested on: MDA-MB-231 breast
# [14] = tested on: RXF 393 renal
# [15] = tested on: SF-268 CNS
# [16] = tested on: SF-295 CNS
# [17] = tested on: SF-539 CNS
# [18] = tested on: UACC-257 melanoma
# [19] = tested on: M14 melanoma
# [20] = tested on: A549/ATCC NSCLC
compound,measurement,setting,value
CC(=O)/C=C/c1ccc(N(CCO)Cc2ccc(C(C)(C)C)cc2)cc1,growth,[1]; 10 µM,75.5%
same,growth,[1]; 100 µM,-70.7% (active)
same,growth,[2]; 10 µM,72.9%
same,growth,[2]; 100 µM,-78.1% (active)
same,growth,[3],-98.7% [100 µM] (active)
same,growth,[4]; 10 µM,78.6%
same,growth,[4]; 100 µM,-92.7% (active)
same,growth,[5]; 10 µM,74.4%
same,growth,[5]; 100 µM,-86% (active)
same,growth,[6]; 10 µM,54.7%
same,growth,[6]; 100 µM,-94.5% (active)
same,growth,[7]; 10 µM,70.1%
same,growth,[7]; 100 µM,-71% (active)
same,growth,[8]; 10 µM,87.5%
same,growth,[8]; 100 µM,-93.4% (active)
same,growth,[9]; 10 µM,90.1%
same,growth,[9]; 100 µM,-76.6% (active)
same,growth,[10]; 10 µM,78%
same,growth,[10]; 100 µM,-99.7% (active)
same,growth,[11]; 10 µM,54.6%
same,growth,[11]; 100 µM,-49.3% (active)
same,growth,[12]; 10 µM,84.5%
same,growth,[12]; 100 µM,-85.8% (active)
same,growth,[13]; 10 µM,77.5%
same,growth,[13]; 100 µM,-90.4% (active)
same,growth,[14]; 10 µM,87.5%
same,growth,[14]; 100 µM,-75.9% (active)
same,growth,[15]; 10 µM,78.9%
same,growth,[15]; 100 µM,-82.2% (active)
same,growth,[16]; 10 µM,63.5%
same,growth,[16]; 100 µM,-84.9% (active)
same,growth,[17]; 10 µM,86.9%
same,growth,[17]; 100 µM,-96.4% (active)
same,growth,[18]; 10 µM,80.8%
same,growth,[18]; 100 µM,-79.5% (active)
same,growth,[19]; 10 µM,69.4%
same,growth,[19]; 100 µM,-84.9% (active)
O=C(N/N=C/c1ccc(O)cc1O)c1cccc(Nc2ccnc(C(F)(F)F)c2)c1,growth,[1]; 10 µM unless noted,27.5%
same,growth,[2]; 10 µM unless noted,40.5%
same,growth,[3],22.7%
same,growth,[4]; 10 µM unless noted,14.3%
same,growth,[5]; 10 µM unless noted,22.2%
same,growth,[6]; 10 µM unless noted,44.1%
same,growth,[7]; 10 µM unless noted,41.5%
same,growth,[20]; 10 µM unless noted,55.9%
same,growth,[8]; 10 µM unless noted,5.8% (active)
same,growth,[9]; 10 µM unless noted,43%
same,growth,[10]; 10 µM unless noted,17.7%
same,growth,[11]; 10 µM unless noted,21.6%
same,growth,[12]; 10 µM unless noted,2.77% (active)
same,growth,[13]; 10 µM unless noted,41.3%
same,growth,[14]; 10 µM unless noted,44.9%
same,growth,[15]; 10 µM unless noted,11.8%
same,growth,[16]; 10 µM unless noted,20.4%
same,growth,[17]; 10 µM unless noted,8.62% (active)
same,growth,[18]; 10 µM unless noted,36.3%
O=C(/C=C/c1cccc(Oc2ccc(Cl)cc2)c1)c1ccccc1,growth,[1]; 10 µM,90.8%
same,growth,[1]; 100 µM,-57.9% (active)
same,growth,[2]; 10 µM,104%
same,growth,[2]; 100 µM,-63.2% (active)
same,growth,[3],-73% [100 µM] (active)
same,growth,[4]; 10 µM,98.5%
same,growth,[4]; 100 µM,-80.5% (active)
same,growth,[5]; 10 µM,97.3%
same,growth,[5]; 100 µM,-76.6% (active)
same,growth,[6]; 10 µM,111%
same,growth,[6]; 100 µM,-90.7% (active)
same,growth,[7]; 10 µM,89.2%
same,growth,[7]; 100 µM,-64.6% (active)
same,growth,[20]; 10 µM,96.2%
same,growth,[20]; 100 µM,-75.7% (active)
same,growth,[8]; 10 µM,91.3%
same,growth,[8]; 100 µM,-88.9% (active)
same,growth,[9]; 10 µM,104%
same,growth,[9]; 100 µM,-71% (active)
same,growth,[10]; 10 µM,95.3%
same,growth,[10]; 100 µM,-98.4% (active)
same,growth,[11]; 10 µM,31.6%
same,growth,[11]; 100 µM,-29% (active)
same,growth,[12]; 10 µM,102%
same,growth,[12]; 100 µM,-85.2% (active)
same,growth,[13]; 10 µM,113%
same,growth,[13]; 100 µM,-61.9% (active)
same,growth,[14]; 10 µM,101%
same,growth,[14]; 100 µM,-68.2% (active)
same,growth,[15]; 10 µM,101%
same,growth,[15]; 100 µM,-78.3% (active)
same,growth,[16]; 10 µM,94.9%
same,growth,[16]; 100 µM,-95.3% (active)
same,growth,[17]; 10 µM,99.8%
same,growth,[17]; 100 µM,-92.3% (active)
same,growth,[18]; 10 µM,101%
same,growth,[18]; 100 µM,-86.8% (active)
same,growth,[19]; 10 µM,89.5%
same,growth,[19]; 100 µM,-54.4% (active)
C=C1C(=O)O[C@H]2[C@H]1CC/C(COC(=O)NCc1ccc(Cn3c(=O)sn(CCCI)c3=O)cc1)=C\CC[C@@]1(C)O[C@@H]21,growth,[1]; 10 µM unless noted,72.1%
same,growth,[2]; 10 µM unless noted,77.9%
same,growth,[3],97.5%
same,growth,[4]; 10 µM unless noted,96%
same,growth,[5]; 10 µM unless noted,102%
same,growth,[6]; 10 µM unless noted,-29.3% (active)
same,growth,[7]; 10 µM unless noted,-68.2% (active)
same,growth,[20]; 10 µM unless noted,95.5%
same,growth,[8]; 10 µM unless noted,6.22% (active)
same,growth,[9]; 10 µM unless noted,-45.8% (active)
same,growth,[10]; 10 µM unless noted,13%
same,growth,[11]; 10 µM unless noted,4.22% (active)
same,growth,[12]; 10 µM unless noted,-75.5% (active)
same,growth,[13]; 10 µM unless noted,10.9%
same,growth,[14]; 10 µM unless noted,-5.91% (active)
same,growth,[15]; 10 µM unless noted,75%
same,growth,[16]; 10 µM unless noted,99.3%
same,growth,[17]; 10 µM unless noted,40%
same,growth,[18]; 10 µM unless noted,28.8%
Nc1nc(Cl)nc2c1ncn2C1OC(CO)C(O)C1O (stereo not drawn),growth,[1]; 10 µM unless noted,19.9% and 34.4%
same,growth,[2]; 10 µM unless noted,110%
same,growth,[3],93.1% and 101%
same,growth,[4]; 10 µM unless noted,46.6% and 63.7%
same,growth,[5]; 10 µM unless noted,80% and 87.4%
same,growth,[6]; 10 µM unless noted,42.8%
same,growth,[7]; 10 µM unless noted,50.6% and 52.1%
same,growth,[20]; 10 µM unless noted,46.2% and 49.9%
same,growth,[8]; 10 µM unless noted,24.1% and 37.5%
same,growth,[9]; 10 µM unless noted,70%
same,growth,[10]; 10 µM unless noted,64.8% and 44.9%
same,growth,[11]; 10 µM unless noted,67%
same,growth,[12]; 10 µM unless noted,74.7% and 76.4%
same,growth,[13]; 10 µM unless noted,71.1% and 90.7%
same,growth,[14]; 10 µM unless noted,123% and 118%
same,growth,[15]; 10 µM unless noted,57.6% and 63.4%
same,growth,[16]; 10 µM unless noted,102% and 103%
same,growth,[17]; 10 µM unless noted,91.7% and 111%
same,growth,[18]; 10 µM unless noted,99.1% and 85.9%
